Screens (PubChem BioAssay)
KDM5B inhibitor: inhibitors of human KDM5B histone demethylase; KDM5B demethylase, FDH-coupled NADH fluorescence (FDH is formaldehyde dehydrogenase); Potency, µM (doses to about 57.7 µM), hits mostly inhibitors; hit rate 2.6% among 220,000; active = well fitted inhibition curve with a large enough effect; inconclusive = small, poorly fitted or top-dose-only effect; inactive = no such curve, though single readings can be large or run the other way; also: potency is read from the fitted curve at half-maximal effect; 0% is about no effect; nearly all actives have a fitted effect of over 70% in size
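Measured: NADH fluorescence change, 30 min, RT. System: KDM5BΔAP 200 nM final, H3K4me3 peptide, α-KG, Fe(II), ascorbate, NAD⁺ plus FDH, pH 7.5 HEPES. Compounds: titrated, 10 min pre-incubation with enzyme.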
IP6K1 inhibitor: inhibitors of human IP6K1 | activity change, % (series mostly up to about 58 µM) | AID 1645851 | hit rate 0.81% among 140,000 | Q92551 | IP6K1 kinase, ADP-Glo luminescence, 2 h; hits give low values; in the data active = activity change below about -25%; also: % is scaled to controls: 0 for no effect and ±100 for the full control effect
Target sequence (Q92551 whole entry, looked up): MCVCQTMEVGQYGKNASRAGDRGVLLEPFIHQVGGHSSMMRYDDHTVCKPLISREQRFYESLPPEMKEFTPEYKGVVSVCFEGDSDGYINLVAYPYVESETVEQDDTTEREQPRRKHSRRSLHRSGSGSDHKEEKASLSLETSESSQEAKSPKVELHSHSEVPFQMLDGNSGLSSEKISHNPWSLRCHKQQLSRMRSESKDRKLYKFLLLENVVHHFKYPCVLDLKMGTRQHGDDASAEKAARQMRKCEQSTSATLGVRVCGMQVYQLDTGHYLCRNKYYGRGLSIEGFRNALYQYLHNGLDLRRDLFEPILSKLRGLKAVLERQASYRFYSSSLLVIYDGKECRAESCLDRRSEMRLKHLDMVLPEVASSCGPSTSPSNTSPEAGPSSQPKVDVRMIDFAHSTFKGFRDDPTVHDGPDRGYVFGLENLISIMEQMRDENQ
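ADP-Glo luminescence measures ADP made by human IP6K1 during a 2 h RT reaction with ATP/IP6 (mix at 1.3 mM/130 uM); top library doses 57.5 and 19.1 uM final.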
The depositor's hits bear a star. Hits are enriched below; roughly 2.7% of the tested compounds scored in any of these assays.

What do the screens show for `CCOc1nc2ccccc2nc1N1CCC(C(=O)Nc2ccc(C(N)=O)cc2)CC1`?
KDM5B inhibitor: inactive

How did COc1ccc(-c2cc(C(=O)NCc3c(C)cc(C)[nH]c3=O)c3c(c2)N(C)CCO3)cn1 do in these assays?
KDM5B inhibitor: 35µM*; IP6K1 inhibitor: -20

Results for CN1CCN(c2cc(=O)c3ccnc(-c4ccccc4Oc4ccccc4)c3o2)CC1 ?
KDM5B inhibitor: inconclusive; IP6K1 inhibitor: -5

How did CCCNC(=O)Cc1csc2nc(C)c(-c3cc(C)n(-c4ccc(Cl)c(Cl)c4)n3)c(=O)n12 do in these assays?
KDM5B inhibitor: 28µM*; IP6K1 inhibitor: 16

Results for O=C(NCc1cccc(F)c1)C(=O)Nc1cccc(O)c1 ?
KDM5B inhibitor: inactive

What do the screens show for `Cc1cccc(-n2nc(-c3c(C)nc4scc(CC(=O)NC(C)C)n4c3=O)cc2C)c1C`?
KDM5B inhibitor: 25µM*; IP6K1 inhibitor: 10

How did O=C1c2cc(N3CCOCC3)nc(-c3cccc(F)c3)c2CN1Cc1ccccc1 do in these assays?
KDM5B inhibitor: 32µM*; IP6K1 inhibitor: 11

Results for COc1ccccc1-c1ccc(C(=O)N2CCC(C(=O)NC(C)C)CC2)cc1 ?
IP6K1 inhibitor: 18

How did CCSc1ncc(Cl)c(C(=O)Nc2nnc(CC)s2)n1 do in these assays?
KDM5B inhibitor: inactive; IP6K1 inhibitor: 1

Results for Cc1ccc(-c2cc3c(=O)n(CCNC(=O)c4cc(F)ccc4F)ccn3n2)cc1C ?
KDM5B inhibitor: inconclusive; IP6K1 inhibitor: -10

What do the screens show for `CCOCCOC(=O)c1nc2ccccc2nc1Nc1ccc(C)cc1C`?
KDM5B inhibitor: inactive

What do the screens show for `CC(=O)N1CC(CO)C2(CCN(Cc3cccc(C#N)c3)CC2)C1` (stereo unspecified)?
KDM5B inhibitor: inactive; IP6K1 inhibitor: 6

Results for Nc1nc2c(s1)C(c1cccc(OCc3ccccc3F)c1)CC(=O)N2 (stereo unspecified) ?
KDM5B inhibitor: inactive

What do the screens show for `Cc1cc2c(-c3cccc(O)c3)nc(-c3c(C)noc3C)cc2[nH]1`?
KDM5B inhibitor: inactive; IP6K1 inhibitor: -13

How did COCCNC(=O)C[C@@H]1C[C@@H](C(C)C)[C@H](CNS(=O)(=O)c2ccc(OC)cc2)C=C1C do in these assays?
KDM5B inhibitor: 22µM*; IP6K1 inhibitor: -1

How did CN1CC2(CCCN(CC3CC3)C2)c2cc(C(=O)NCCOc3ccccc3)ccc21 (stereo unspecified) do in these assays?
KDM5B inhibitor: 35µM*; IP6K1 inhibitor: -3

Results for O=C(NCCCn1ccnc1)c1ccc2nc(-c3ccc(F)cc3)cn2c1 ?
KDM5B inhibitor: 32µM*; IP6K1 inhibitor: -2

What do the screens show for `COc1ccc(-c2cc(C(=O)N(C)C)c3cnn(C)c3n2)cc1`?
IP6K1 inhibitor: 3

How did Cc1ccccc1NC(=O)c1nc2ccccc2nc1N1CCN(C)CC1 do in these assays?
KDM5B inhibitor: inactive

How did O=C(c1ccncc1)N1CCCN(Cc2cccnc2)c2ccccc21 do in these assays?
KDM5B inhibitor: inactive; IP6K1 inhibitor: 0

How did O=C(Nc1ccc(Cl)cc1Cl)C1CCCN(c2ncnc3nc[nH]c23)C1 (stereo unspecified) do in these assays?
KDM5B inhibitor: inactive

What do the screens show for `O=C(Cc1ccc(Cl)cc1)N1CCN(c2nnc3ccccn23)CC1`?
KDM5B inhibitor: 25µM*; IP6K1 inhibitor: 25

How did CCOc1ccc(/C=C2\Oc3cc(OS(C)(=O)=O)ccc3C2=O)cc1 do in these assays?
KDM5B inhibitor: inactive

Results for CSc1ccc(C2C3=C(CCCC3=O)OC3=C2C(=O)CCC3)cc1 ?
KDM5B inhibitor: inactive

How did O=C(c1cccs1)N1CCc2[nH]nc(-c3cccc(F)c3)c2C1 do in these assays?
KDM5B inhibitor: inactive; IP6K1 inhibitor: -1

How did COc1cccc(CNC(=O)CCNc2cnc3cnccn23)c1 do in these assays?
KDM5B inhibitor: 20µM*; IP6K1 inhibitor: 11

Results for N#Cc1ccc(CN2C[C@@H]3OCC(=O)N(CC(N)=O)[C@@H]3C2)cc1 ?
KDM5B inhibitor: 35µM*; IP6K1 inhibitor: -5

Results for COc1ccccc1-c1ccnc(N[C@H]2CO[C@H]3[C@@H]2OC[C@@H]3NC(=O)COc2ccccc2)n1 ?
KDM5B inhibitor: 22µM*; IP6K1 inhibitor: -4

What do the screens show for `Cc1cccnc1C(=O)N[C@@H]1CN(S(C)(=O)=O)C[C@H]1CN(C)C`?
KDM5B inhibitor: inactive; IP6K1 inhibitor: 8

What do the screens show for `CC(C)CCC(CCNCc1cccs1)C1CCOC(C)(C)C1` (stereo unspecified)?
KDM5B inhibitor: inactive

How did Cc1nc(-c2ccccc2)n(Cc2nc(-c3ccc(OC(C)C)cc3)oc2C)c(=O)c1CCO do in these assays?
KDM5B inhibitor: inconclusive; IP6K1 inhibitor: -2

How did CCN(CCOc1ccc(F)cc1)C(=O)c1cnc(NC(C)C)nc1 do in these assays?
KDM5B inhibitor: 28µM*; IP6K1 inhibitor: -3

What do the screens show for `Cc1cccc(C)c1-n1nnnc1SC(C(=O)N1CCCC1)c1ccccc1` (stereo unspecified)?
KDM5B inhibitor: inactive

Results for COc1ccc(C(CC(=O)N(C)Cc2cnc3ccccn23)c2ccccc2)cc1 (stereo unspecified) ?
KDM5B inhibitor: 32µM*; IP6K1 inhibitor: -3

What do the screens show for `O=c1c2cc3c(=O)n(C4CCCCCC4)ccc3nc2ccn1-c1ncn[nH]1`?
KDM5B inhibitor: inactive

What do the screens show for `O=C(Cc1ccccc1F)N1CCCN(c2cc(-c3ccc(Cl)cc3)[nH]n2)CC1`?
KDM5B inhibitor: 10µM*; IP6K1 inhibitor: -10

How did CC(C)C(=O)N[C@H]1C[C@@H](Cc2cc(COc3ccccc3)on2)C1(C)C do in these assays?
KDM5B inhibitor: inactive; IP6K1 inhibitor: 8

How did O=C(CCS(=O)(=O)c1nc(-c2cccs2)cc(C(F)(F)F)n1)Nc1ccc(OC(F)(F)F)cc1 do in these assays?
KDM5B inhibitor: inactive; IP6K1 inhibitor: -58*

Results for COc1ccc(NC(=O)c2cc3c(N4CCSCC4)nc(C)cn3n2)cc1 ?
KDM5B inhibitor: 14µM*; IP6K1 inhibitor: -7

What do the screens show for `CCCc1c(C(=O)NCCc2ccccc2)nnn1-c1ccccc1`?
KDM5B inhibitor: inactive

Results for Cc1cn2nc(C(=O)N3CCC(NC(=O)C(C)c4ccccc4)CC3)cc2c(=O)[nH]1 (stereo unspecified) ?
KDM5B inhibitor: inconclusive; IP6K1 inhibitor: 4

What do the screens show for `O=C(c1ccc2cc[nH]c2c1)N1CCC(N2C(=O)C3(CCCCC3)C2c2ccncc2)CC1` (stereo unspecified)?
KDM5B inhibitor: inconclusive; IP6K1 inhibitor: -3

What do the screens show for `CC(C)n1nc(OC(C)(C)C(=O)NCCc2ccccn2)c2cc(CN3CCOCC3)ccc21`?
KDM5B inhibitor: 28µM*; IP6K1 inhibitor: 8

How did COc1ccc(OC2CCN(C(=O)C3CC3)CC2)c(C(=O)NCCCN2CCOCC2)c1 do in these assays?
KDM5B inhibitor: inconclusive; IP6K1 inhibitor: 7

How did Cc1cc2c(c(SCC(=O)Nc3ccccc3)n1)C(=O)OC2 do in these assays?
KDM5B inhibitor: inactive
